Values joined by “and” are separate entries in the source; they are usually repeats but may differ in a detail not shown here. Equal values may be shown once. Inconclusive results are not listed. Values without a mark were called inactive. Active and inactive are the calls of the source. Calls come from the whole dose curve; as a rule, active = well fitted inhibition curve with a large enough effect; inconclusive = small, poorly fitted or top-dose-only effect; inactive = no such curve, though single readings can be large or run the other way.

The target in the test is RecQ-like DNA helicase BLM (Homo sapiens) (UniProt P54132). Nature of the test: qHTS for Inhibitors of Bloom's syndrome helicase (BLM): Helicase DNA unwinding fluorescent orthogonal confirmatory assay for SAR. To be noted: fluorescence, orthogonal confirmation; series mostly up to 55.6 µM; activity change, negative = inhibition: at the top concentration. Summed up: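 Purified BLM unwound a fluorescently labelled DNA substrate at room temperature in pH 7.5 Tris buffer with 2mM ATP and 2mM MgCl2. Products were resolved on native 15% gels. Loss of single-stranded product band, normalised to no-inhibitor and no-enzyme controls, indicates inhibition.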
Sequence of RecQ-like DNA helicase BLM (Homo sapiens) (P54132 whole entry, looked up): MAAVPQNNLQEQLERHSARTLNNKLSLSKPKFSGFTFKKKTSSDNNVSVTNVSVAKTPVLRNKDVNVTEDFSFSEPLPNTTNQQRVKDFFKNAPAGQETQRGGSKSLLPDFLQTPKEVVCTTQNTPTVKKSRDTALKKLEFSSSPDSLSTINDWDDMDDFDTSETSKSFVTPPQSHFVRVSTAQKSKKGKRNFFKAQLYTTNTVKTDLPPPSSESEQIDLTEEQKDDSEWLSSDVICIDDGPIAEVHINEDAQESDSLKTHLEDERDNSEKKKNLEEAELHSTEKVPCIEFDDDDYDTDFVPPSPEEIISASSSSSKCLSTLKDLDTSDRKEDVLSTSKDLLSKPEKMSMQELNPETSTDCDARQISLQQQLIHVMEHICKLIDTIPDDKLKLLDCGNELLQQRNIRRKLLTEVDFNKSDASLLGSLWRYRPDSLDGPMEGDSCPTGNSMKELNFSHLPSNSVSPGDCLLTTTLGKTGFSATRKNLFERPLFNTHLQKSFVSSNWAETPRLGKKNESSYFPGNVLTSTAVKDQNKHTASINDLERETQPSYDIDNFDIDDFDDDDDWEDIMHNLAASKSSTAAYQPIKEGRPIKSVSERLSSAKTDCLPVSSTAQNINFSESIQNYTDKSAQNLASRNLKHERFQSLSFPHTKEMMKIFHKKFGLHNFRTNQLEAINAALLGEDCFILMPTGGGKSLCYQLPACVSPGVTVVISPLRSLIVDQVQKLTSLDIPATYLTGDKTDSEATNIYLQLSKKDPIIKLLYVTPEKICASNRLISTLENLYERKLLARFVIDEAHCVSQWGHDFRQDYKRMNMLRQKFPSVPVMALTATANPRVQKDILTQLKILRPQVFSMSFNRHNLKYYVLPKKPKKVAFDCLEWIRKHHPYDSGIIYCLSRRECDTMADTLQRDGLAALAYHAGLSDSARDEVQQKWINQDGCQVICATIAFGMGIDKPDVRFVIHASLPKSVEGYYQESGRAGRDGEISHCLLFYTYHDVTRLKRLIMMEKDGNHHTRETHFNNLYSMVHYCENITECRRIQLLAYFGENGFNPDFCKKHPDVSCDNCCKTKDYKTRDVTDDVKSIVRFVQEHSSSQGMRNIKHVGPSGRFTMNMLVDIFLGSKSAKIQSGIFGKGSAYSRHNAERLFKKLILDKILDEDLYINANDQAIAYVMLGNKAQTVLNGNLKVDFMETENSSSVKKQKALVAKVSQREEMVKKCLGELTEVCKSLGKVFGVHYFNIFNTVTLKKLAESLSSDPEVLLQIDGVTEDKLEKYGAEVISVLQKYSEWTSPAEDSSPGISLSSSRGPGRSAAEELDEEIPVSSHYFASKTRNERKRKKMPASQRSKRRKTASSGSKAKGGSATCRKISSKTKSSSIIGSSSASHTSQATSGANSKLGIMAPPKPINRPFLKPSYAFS
As to `O=C(Nc1ccc(-c2nc3ccccc3[nH]2)cc1)Nc1ccc2occc2c1`, the “activity change, negative = inhibition” value is -6.03%. For the compound `Cc1cc(NC(=O)Nc2nnc(-c3cccnc3)s2)ccc1Br`, the Potency was 5.62 µM (active).

As to `O=C(Nc1ccc2ccccc2c1)Nc1nnc(Br)s1`, the “activity change, negative = inhibition” value was -13.7%. Consider `O=C(Nc1ccc(Cl)c([N+](=O)[O-])c1)Nc1nnc(-c2ccc(F)cc2)s1`, for which the Potency was 2.24 µM (active). Turning to `Cc1cc(NC(=O)Nc2nnc(-c3ccncc3)s2)ccc1F`, the Potency was 15.8 µM (active).

Take `O=C(Nc1nnc(-c2ccncc2)s1)Nc1ccc(Cl)cc1Cl`: the Potency was 31.6 µM (active). For `O=C(Nc1ccc2c(c1)OCCO2)Nc1nnc(-c2ccncc2)s1`, the “activity change, negative = inhibition” value is 8.77%. `CCCCCCNC(=O)Nc1nnc(-c2ccncc2)s1`: the “activity change, negative = inhibition” value is 7.51%. For the compound `O=C(Nc1cc(C(F)(F)F)cc(C(F)(F)F)c1)Nc1nnc(-c2ccncc2)s1`, the Potency was 12.6 µM (active).

Take `O=C(Nc1ccc2ccccc2c1)Nc1nnc(-c2cccnc2)s1`: the Potency was 10 µM (active).

Regarding `O=C(Nc1ccc(-c2nc3ccccc3[nH]2)cc1)Nc1ccc2c(c1)CCCO2`, the “activity change, negative = inhibition” value is -2%.

`COc1ccc(-c2nnc(NC(=O)Nc3ccc4ccccc4c3)s2)cc1OC`: the “activity change, negative = inhibition” value was -6.42%. For `Cc1cc(NC(=O)Nc2nnc(-c3cccnc3)s2)ccc1Cl`, the Potency is 7.94 µM (active) and 3.98 µM (active). On to `O=C(Nc1ccc2ccccc2c1)Nc1nnc(-c2ccc(O)cc2)s1`, for which the “activity change, negative = inhibition” value was 2.72%. In the case of `N#CN/C(=N\c1nnc(-c2ccncc2)s1)Nc1ccc(F)c(C(F)(F)F)c1`, the Potency is 3.16 µM (active). Still for that read-out and setting: then `Cc1cc(NC(=O)Nc2nnc(-c3ccncc3)s2)ccc1Cl`, with 7.94 µM (active). For `O=C(Nc1ccc(Cl)c(Cl)c1)Nc1nnc(C2CCCCC2)s1`, the “activity change, negative = inhibition” value was -3.65%. Turning to `O=C(Nc1ccc(Cl)c(C(F)(F)F)c1)Nc1nnc(-c2cccnc2)s1`, the Potency is 3.16 µM (active).

For `O=C(Nc1ccc(Cl)c([N+](=O)[O-])c1)Nc1nnc(-c2ccncc2)s1`, the Potency is 1 µM (active). Same read-out and setting: then `Cc1cc(NC(=O)Nc2nnc(-c3ccncc3)s2)ccc1Br`, with 12.6 µM (active); and `O=C(Nc1ccc(Br)c(Br)c1)Nc1nnc(-c2cccnc2)s1`, with 3.55 µM (active). In the case of `O=C(Nc1ccc(Cl)c(Cl)c1)Nc1nnc(-c2ccncc2)o1`, the “activity change, negative = inhibition” value is 0.56%. With `O=C(Nc1ccc(-n2cncn2)c(F)c1)Nc1nnc(-c2ccncc2)s1`, the Potency is 14.1 µM (active). Still for that read-out and setting: then `O=C(Nc1ccc(Cl)c([N+](=O)[O-])c1)Nc1cccc(-c2ccncc2)n1`, with 2.82 µM (active). Turning to `Cc1cc(NC(=O)Nc2nnc(C3CCCCC3)s2)ccc1F`, the “activity change, negative = inhibition” value is 2.36%. As to `O=C(Nc1ccc(Cl)c(C(F)(F)F)c1)Nc1nnc(-c2ccncc2)s1`, the Potency was 7.08 µM (active).

As for `O=C(Nc1ccc(Cl)c(Cl)c1)Nc1nnc(N2CCNCC2)s1`, the “activity change, negative = inhibition” value is 10.7%. For the compound `COc1ccc(NC(=O)Nc2ccc(-c3nc4ccccc4[nH]3)cc2)cc1OC`, the “activity change, negative = inhibition” value is 10.2%. Consider `O=C(Nc1ccc2ccccc2c1)Nc1nnc(C2CCCCC2)s1`, for which the “activity change, negative = inhibition” value was 10.8%.

Consider `O=S(=O)(Cc1ccc(Cl)c(Cl)c1)Nc1nnc(-c2ccncc2)s1`, for which the “activity change, negative = inhibition” value was -0.31%. Consider `Cc1cc(NC(=O)Nc2nnc(C3CCCCC3)s2)ccc1Br`, for which the “activity change, negative = inhibition” value is -10.8%. On the same count and under the same terms, for `Cc1ccc(-c2nnc(NC(=O)Nc3ccc4ccccc4c3)s2)cc1` the value was -1.64%. `N#Cc1cc(NC(=O)Nc2nnc(-c3ccncc3)s2)ccc1Br`: the Potency is 0.501 µM (active). On the same count and under the same terms, then `O=C(Nc1ccc(Cl)c(Cl)c1)Nc1nnc(-c2cccnc2)s1`, with 3.55 µM (active).

(Values after PubChem BioAssay AID720555 (National Center for Advancing Translational Sciences (NCATS), 2013).)
